FBPA coupling cs: coupling enzyme interference in Giardia aldolase counter-screen | actives 0.67% (n = 290,000) | AID 2472 | activity change, negative = inhibition, % at 58.2 µM, hits read low | coupling enzyme system counterscreen, AmpLite Red fluorescence; in the data active = activity change below about -30%
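Counterscreen lacking aldolase: glyceraldehyde-3-phosphate coupling-enzyme reagent preincubated 10 min at RT with compound (at 57.5 uM final), then substrate/coupling system with AmpLite Red added; fluorescence read at 525/598 nm after 20 min RT.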
Giardia kill: kills Giardia lamblia; Giardia lamblia trophozoite viability; actives 0.15% (n = 340,000); activity change, % at 7.66 µM, hits read low; in the data active = activity change below about -80%; inconclusive = between about -30% and that limit;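 also: parasites exposed to compound for two days anaerobically before the ATP read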
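Compounds were tested on trophozoites seeded at 100 cells/well and held 48 hrs at 37 deg C anaerobically. An ATP-based luminescent kit measured the remaining live cells.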
KCNH2 3.1 inh: KCNH2 3.1 (human) potassium channel inhibition. activity change, % (tested at about 1.8 µM). actives 0.95% (n = 340,000). U2OS KCNH2 3.1, thallium flux FluxOr; stronger effect = lower value;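 active = maximum activity change below -70%; inconclusive = maximum activity change from -70% to -50%; inactive = maximum activity change above -50%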;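 also: thallium influx rate constant from kinetic fluorescence after stimulation buffer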
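Kinetic fluorescence (2 min after stimulation buffer) measures Tl+ influx through KCNH2 3.1 expressed by viral transduction in U2OS cells; the rate constant is normalized against DMSO controls serving as positive and negative references.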
KCNH2 WT inh: KCNH2 (human, wildtype) channel inhibition. Q12809. U2OS, BacMam KCNH2, thallium flux FluxOr; stronger effect = lower value. activity change, % at 1.84 µM. actives 0.37% (n = 340,000). AID 720551;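 active = maximum activity change below -70%; inconclusive = maximum activity change between -70% and -50%; inactive = maximum activity change above -50%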
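U2OS cells transduced with wild-type KCNH2 virus are loaded with FluxOr dye for 45 min, and thallium flux is measured in kinetic reads before and after stimulation buffer. Rate constants are normalized to DMSO controls.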
USP1 inh: USP1/UAF1 (human) deubiquitinase inhibition | recombinant USP1/UAF1, Ub-Rhodamine cleavage fluorescence | Potency, µM (top dose mostly 57.1 µM), for inactives: at the highest dose activity change, negative = inhibition, most hits filed as inhibitors | actives 0.23% (n = 390,000); active = well fitted inhibition curve with a large enough effect; inconclusive = small, poorly fitted or top-dose-only effect; inactive = no such curve, though single readings can be large or run the other way; also: potency is read from the fitted curve at half-maximal effect; nearly all actives have a fitted effect of over 60% in size
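High-throughput fluorogenic screen: 1nM USP1/UAF1 complex, Ub-Rho substrate 150nM final, 50mM HEPES pH 7.8 with 0.5mM EDTA, 0.1 mg/ml BSA, 1mM TCEP and 0.01% Tween-20.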
Numbers without * were called inactive. Most compounds without a hit are left out; they make up all but 1.7% or so of the library. % is scaled to controls: 0 for no effect and ±100 for the full control effect.

For Cc1ccc(S(=O)(=O)Nc2cc(C(F)(F)F)ccc2N2CCOCC2)cc1C the results were FBPA coupling cs 0, Giardia kill -14, KCNH2 3.1 inh -92*, KCNH2 WT inh -5 and USP1 inh 0%.
For O=C(Cn1c(=O)n(-c2ccccc2)c(=O)c2sc3ccccc3c21)NC1CCCC1 the results were USP1 inh -17%.
Screening COc1cc2oc3ccccc3c2cc1N(CC(=O)N(C)C)S(=O)(=O)c1ccccc1 returned FBPA coupling cs 6, Giardia kill 5, KCNH2 3.1 inh -84*, KCNH2 WT inh 17 and USP1 inh -25%.
Cc1nn(-c2ccccn2)c2c1-c1nc(N)ncc1CC2 was read as FBPA coupling cs -47*, Giardia kill -3, KCNH2 3.1 inh -2, KCNH2 WT inh -2 and USP1 inh -19%.
N/C(Cc1ccc([N+](=O)[O-])cc1)=N\OC(=O)C(c1ccccc1)c1ccccc1 was read as FBPA coupling cs 5, Giardia kill 2, KCNH2 3.1 inh -82*, KCNH2 WT inh 3 and USP1 inh -18%.
Screening CC(=O)/C(=N/Nc1ccccc1)Sc1nnc(CCc2ccccc2)n1-c1ccccc1 returned FBPA coupling cs -1, Giardia kill -15, KCNH2 3.1 inh -90*, KCNH2 WT inh -6 and USP1 inh -20%.
`Cc1ccc(C)c(-n2c3nc(=O)[nH]c(=O)c-3cc3c(C)nn(-c4ccccc4)c32)c1` gave USP1 inh -12%.
`COc1ccc2c(c1)CCc1cn3nc(C)cc3nc1-2` gave FBPA coupling cs -45*, Giardia kill -17, KCNH2 3.1 inh 20, KCNH2 WT inh -3 and USP1 inh -7%.
`O=C(Nc1ccc2nc3ccccc3nc2c1)c1ccc(Br)cc1` gave FBPA coupling cs -39*, Giardia kill 22, KCNH2 3.1 inh 2, KCNH2 WT inh -3 and USP1 inh -20%.
Screening Oc1cccc(/C=N/NC(=S)Nc2cccnc2)c1O returned FBPA coupling cs -11, Giardia kill -12, KCNH2 3.1 inh 22, KCNH2 WT inh -2 and USP1 inh -21%.
`Cc1ccccc1C(=O)Nc1cccc(NC(=O)c2cccnc2)c1` gave FBPA coupling cs 0, Giardia kill inconclusive, KCNH2 3.1 inh -12, KCNH2 WT inh -78* and USP1 inh -18%.
For N=c1c(C(=O)NC2CCCC2)cc2c(=O)n3ccccc3nc2n1CC1CCCO1 (configuration not stated) the results were FBPA coupling cs 2, Giardia kill 23, KCNH2 3.1 inh -38, KCNH2 WT inh -22 and USP1 inh inconclusive.
For N#C/C(=C/c1ccc(-c2ccccc2)o1)c1nc(-c2cccs2)cs1 the results were FBPA coupling cs -3, Giardia kill -11, KCNH2 3.1 inh -76*, KCNH2 WT inh -20 and USP1 inh 2%.
`CC(C)(C)c1ccc(/C=C/C(=O)Nc2nncs2)cc1` gave FBPA coupling cs -1, Giardia kill -6, KCNH2 3.1 inh -83*, KCNH2 WT inh 14 and USP1 inh -6%.
Screening CC1NC(=O)c2cc3ccccc3cc2-n2c1nc1cc(Cl)ccc1c2=O (configuration not stated) returned KCNH2 3.1 inh 23, KCNH2 WT inh 12 and USP1 inh inconclusive.
Screening Fc1cccc2sc(Nc3nnc(-c4ccccc4)o3)nc12 returned FBPA coupling cs 1, Giardia kill -17, KCNH2 3.1 inh -13, KCNH2 WT inh -149* and USP1 inh -24%.
O=C(O)c1ccccc1C(=O)Nc1nccs1 was read as FBPA coupling cs 0, Giardia kill -5, KCNH2 3.1 inh 1, KCNH2 WT inh 0 and USP1 inh -8%.
Screening O=C(NC1CC2CCCC(C1)N2Cc1ccccc1)c1ccc([N+](=O)[O-])cc1 (configuration not stated) returned FBPA coupling cs 0, Giardia kill -1, KCNH2 3.1 inh -80*, KCNH2 WT inh -15 and USP1 inh -17%.
For CNC(=S)N(CCc1c(C)[nH]c2ccc(C)cc12)Cc1cccnc1 the results were FBPA coupling cs 0, Giardia kill 11, KCNH2 3.1 inh -3, KCNH2 WT inh -12 and USP1 inh -24%.
`COc1cc(C(=O)N(CCN(C)C)CC2CCCN(Cc3ccccc3F)C2)ccc1C` (configuration not stated) gave FBPA coupling cs 2, Giardia kill -16, KCNH2 3.1 inh 12, KCNH2 WT inh 8 and USP1 inh -21%.
For CC(C)(C)C(=O)Nc1ccc2c(c1)C(=O)C(=O)c1ccccc1-2 the results were Giardia kill 13.
Screening O=C(CCNC(=O)C1CCN(S(=O)(=O)c2ccc(F)cc2)CC1)NCc1ccc(Cl)cc1 returned Giardia kill 22, KCNH2 3.1 inh -113*, KCNH2 WT inh -22 and USP1 inh -3%.
Screening COc1cc(CN2CCN(S(=O)(=O)c3ccccc3)CC2)cc(OC)c1OC returned FBPA coupling cs -4, Giardia kill 24, KCNH2 3.1 inh 20, KCNH2 WT inh -1 and USP1 inh 0%.
`COc1cccc(C(=O)Nc2cc(-c3ccccc3)nn2-c2ccccc2)c1` gave USP1 inh -28%.
O=C(NNC(=O)c1ccc([N+](=O)[O-])o1)c1ccccc1 was read as FBPA coupling cs -9, Giardia kill -98*, KCNH2 3.1 inh -8, KCNH2 WT inh -7 and USP1 inh -23%.
Screening Cc1n[nH]c(=O)n(N=Cc2cccs2)c1=O returned KCNH2 3.1 inh 0, KCNH2 WT inh -8 and USP1 inh -26%.
Screening CCOC(=O)CNC(=O)c1ccc(C)cc1 returned FBPA coupling cs 2, Giardia kill -10, KCNH2 3.1 inh 2, KCNH2 WT inh -1 and USP1 inh -3%.
Screening Cc1ccc(NC(=O)N2CCc3ccccc3C2)cc1 returned FBPA coupling cs -5, Giardia kill 4, KCNH2 3.1 inh -11, KCNH2 WT inh -6 and USP1 inh -13%.
`NC1=C(Br)C(=O)c2ncccc2C1=O` gave Giardia kill -9, KCNH2 3.1 inh -11, KCNH2 WT inh 1 and USP1 inh 4.5µM*.
COc1ccccc1NC(=O)COC(=O)c1ccc([N+](=O)[O-])s1 was read as FBPA coupling cs 1, Giardia kill 6, KCNH2 3.1 inh 0, KCNH2 WT inh -15 and USP1 inh 14µM*.
Screening COc1ccc(C(=S)N2CCOCC2)cc1OC(=O)c1ccccc1 returned FBPA coupling cs 3, Giardia kill -1, KCNH2 3.1 inh -3, KCNH2 WT inh -22 and USP1 inh -30%.
For Fc1ccc(CCNc2ncnc3nc[nH]c23)cc1 the results were Giardia kill 22.

Compound activity: PubChem, National Center for Advancing Translational Sciences (NCATS)
